Screens deposited in PubChem by several laboratories.
Only some compounds are listed: those with a hit (about 2% of all), similar ones and a draw of the others.
CHT inh = inhibitors of human choline transporter CHT; CHT-expressing cells, membrane potential dye, choline response; active compounds read low; B-score at 10 µM; 310,000 compounds, 0.86% hits; AID 488975;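 active = B-score over 3 SD under the library average, and starting fluorescence ratio not unusually high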;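 note: choline stimulus applied at its EC90 after an EC20 pre-addition; B-score computed on integrated fluorescence ratio after choline addition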
TAG inh = inhibitors of triacylglycerol accumulation. inhibition, % at 12.5 µM. 230,000 compounds, 0.66% hits. H9c2 cells, Nile Red lipid (TAG) fluorescence; cells loaded with 200 µM oleic acid. AID 651582;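 active = pattern-corrected inhibition of lipid staining of at least 50% with the nuclear-stain viability signal not falling by more than 50%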;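 note: 0% = DMSO wells and 100% = triacsin C control wells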
Kir21 block = inhibitors of mouse Kir2.1 inward-rectifier potassium channel. HEK293-Kir2.1, FluxOR thallium flux fluorescence; active compounds read low. 310,000 compounds, 0.85% hits. P35561. AID 1672. B-score at 10 µM;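 active = fluorescence ratio B-score at or below minus 3 SD of library scores, with starting-brightness B-score within 2 SD, cut at about -4.2 in these data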;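 note: channel flux triggered by added potassium and thallium sulfate stimulus; B-score of peak minus minimum fluorescence over baseline after thallium stimulus; more negative B-score means stronger Kir2.1 block with less thallium influx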
Target sequence (P35561 whole entry, looked up): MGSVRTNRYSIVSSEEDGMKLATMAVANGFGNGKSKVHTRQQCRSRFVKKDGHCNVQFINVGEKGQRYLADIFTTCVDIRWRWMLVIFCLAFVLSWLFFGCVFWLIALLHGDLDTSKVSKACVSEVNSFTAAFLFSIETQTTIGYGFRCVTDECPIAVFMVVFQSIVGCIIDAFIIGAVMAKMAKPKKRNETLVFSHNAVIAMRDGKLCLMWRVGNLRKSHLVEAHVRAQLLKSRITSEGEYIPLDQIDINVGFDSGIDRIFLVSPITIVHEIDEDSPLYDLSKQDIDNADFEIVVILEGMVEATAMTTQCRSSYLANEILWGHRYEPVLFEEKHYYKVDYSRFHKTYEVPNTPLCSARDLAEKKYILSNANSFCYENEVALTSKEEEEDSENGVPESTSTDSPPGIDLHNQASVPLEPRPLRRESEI
CHT PAM = allosterically activates the human high affinity choline transporter; Q9GZV3; CHT-expressing cells, membrane potential dye, choline EC20; active compounds read high; LV-AA mutant CHT in HEK293 cells; B-score at 10 µM; 310,000 compounds, 0.49% hits; AID 488977;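 active = initial fluorescence not abnormally high and integrated response B-score, plate-corrected, over 3 SD above library mean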
Active calls of the source: *; i = inactive; · = not tested or not shown.

SMILES	CHT inh	TAG inh	Kir21 block	CHT PAM
COc1ccc(NC(=O)C2CCCC2)cn1	i	-0.6	-0.09	i
CN(C)CCCNC(=O)c1ccc(-c2nc(-c3ccc(Cl)cc3)cs2)cc1	i	·	-4.67*	i
COc1ccc(-c2csc(N(CCCN(C)C)C(=O)c3ccccc3Cl)n2)cc1	-8.77*	·	-2.36	i
CC(C)(C)c1ccc(C(=O)NNC(=O)c2ccncc2)cc1	i	-7.6	0.82	i
COc1cc2[nH]c(C(=O)NCc3ccccc3)cc2c(OC)c1OC	i	·	-6.3*	i
CN1CCN(C(=O)C2CCCN(c3ncnc4c3nc3n4CCCCC3)C2)CC1 (stereo unspecified)	i	·	1.5	i
O=C(CSc1ccc(F)cc1)Nc1ccc(N2CCOCC2)cc1	i	-8.0	-1.56	i
O=C(C1CCCN(c2ncnc3c2nc2n3CCCCC2)C1)N1CCCCC1 (stereo unspecified)	i	·	-3.06	i
CCOC(=O)c1ccccc1NC(=O)CSc1nnc(COc2ccccc2)n1CC	i	·	-6.21*	i
O=C(NC1CCCCC1)C1Cc2ccccc2CN1S(=O)(=O)c1ccc(F)cc1 (stereo unspecified)	i	·	-1.15	i
CC1=NN(C(=O)CSCc2ccccc2)C(O)(c2ccc(F)cc2)C1 (stereo unspecified)	i	-19.2	-1.23	i
Cc1ccc(C(=O)N2CC(C)OC(C)C2)cc1S(=O)(=O)N1CCCCC1 (stereo unspecified)	·	3.1	·	·
COc1cc(NC(=O)C(C)N2CCN(C(=O)C3CC3)CC2)cc(OC)c1 (stereo unspecified)	·	2.8	·	·
CCCc1[nH]n(-c2ccc([N+](=O)[O-])cc2)c(=O)c1C=NCCN1CCNCC1	i	·	-1.31	6.78*
O=C(CSc1ncn[nH]1)Nc1ccccc1Sc1ccc(Cl)cc1	i	·	-4.71*	i
CC(=O)O[C@H]1C[C@@H]2CC[C@@H]3[C@H](CC[C@@]4(C)[C@H]3C[C@H]([N+]3(C)CCCCC3)[C@@H]4OC(C)=O)[C@@]2(C)C[C@@H]1N1CCCCC1	i	·	-0.79	6.5*
COc1cc(/C=C2/C(=N)N3C(=NC2=O)SN=C3S(C)(=O)=O)ccc1OC(=O)c1ccco1	i	·	-0.33	i
Cc1ccc(N2CC(C(=O)Nc3nc4ccc(S(C)(=O)=O)cc4s3)CC2=O)cc1 (stereo unspecified)	i	-7.8	0.23	i
O=S(=O)(c1ccc(F)cc1)N1CCN=C1SCc1cccnc1	i	-1.4	-3.57	i
CCCNC(=O)c1nnsc1S(=O)c1ccc(Cl)cc1 (stereo unspecified)	·	·	-6.12*	·
CC(C)c1ccccc1OCCCCN1CCCCC1	i	-0.1	-5.05*	i
CN(C)CC(C(=O)c1ccccc1)c1ccccc1 (stereo unspecified)	i	65.2*	-0.89	i
O=C(OCCc1ccccn1)c1cccc([N+](=O)[O-])c1	·	20.0	·	·
OCCNc1nc(Nc2ccc(Br)cc2)nc2ccccc12	i	·	-13.3*	i
CC(C)(C)OC(=O)N1CCC[C@H]1c1nnc(SCc2ccccc2Cl)o1	i	·	-7.99*	i
SMILES	CHT inh	TAG inh	Kir21 block	CHT PAM
COc1cc2ncnc(NCc3cccc(Cl)c3)c2cc1OC	i	-1.7	0.15	i
CC1CCC(C(=O)c2c(O)c3ccccc3oc2=O)CC1 (stereo unspecified)	-10.7*	·	-2.82	i
CCN1CCN(C(c2cccs2)C(C)NC(=S)Nc2cc(C)ccc2C)CC1 (stereo unspecified)	i	-5.8	-5.52*	i
N=c1c2c(-c3ccccc3)c(-c3ccccc3)n(Cc3ccccc3)c2ncn1CCO	i	·	-8.56*	i
CCCCN(CC)CCCNC(=O)c1cn(CC)c2ccc(S(=O)(=O)N3CCc4ccccc4C3)cc2c1=O	-12.9*	30.9	-0.39	i
CS(=O)(=O)c1nc(-c2cccs2)cc(C(F)(F)F)n1	i	·	-5.97*	i
CCOC(=O)N1CCN(c2nc(-c3ccccc3)c3cc(C)ccc3n2)CC1	i	·	-1.44	i
Cc1ccc(-n2cccn2)c(CN2CCCC(C(=O)c3sccc3C)C2)c1 (stereo unspecified)	i	-9.6	-4.48*	i
CCn1c2ccccc2c2cc(NC(=O)CNCC3CCCO3)ccc21 (stereo unspecified)	i	2.7	-9.13*	i
CC1CCCCN1C(=O)CN1CCC(c2nc3ccc(Cl)cc3[nH]2)CC1 (stereo unspecified)	i	2.1	-0.46	i
CCNC(=O)COC(=O)c1cc(C)n(-c2ccccc2)c1C	i	0.8	-0.01	i
CCN(CC)CCOC(=O)C(Cc1ccco1)Cc1cccc2ccccc12 (stereo unspecified)	i	-2.3	-7.52*	i
Cc1[nH]c(=O)[nH]c(=O)c1S(=O)(=O)Nc1ccc(F)cc1F	i	·	0.98	i
COc1ccc(OCc2cc(C(=O)NCC(C)(C)N3CCOCC3)no2)c(Cl)c1	i	6.4	-1.22	i
CCC(=O)NC(c1cc(Cl)c2cccnc2c1O)C1CC1 (stereo unspecified)	·	52.2*	·	·
Oc1cccc(Nc2nc(NCC3CCCO3)c3ccccc3n2)c1 (stereo unspecified)	i	1.5	-8.07*	i
CC(C)(C)c1cnnn1-c1ccc(C(=O)CCl)cc1	i	-13.2	-6.48*	i
CC(C)(C)C1=CC(=Nc2ccccc2N)C=C(C(C)(C)C)C1=O	i	·	0.29	i
O=C1CSC(c2ccccc2F)N1c1cc(Cl)ccc1O (stereo unspecified)	i	-15.7	-6*	i
COc1ccc(-c2c[n+]3c(n2-c2ccccc2)CCCCC3)cc1	i	·	-0.86	i
CCOc1cc(CNCCO)cc(Br)c1OCc1ccccc1	i	5.8	-16.2*	i
CCOc1ccc(CNc2ccc3c(c2)nc(C)n3C)cc1	i	·	·	i
CC(NC(=S)N1CCOCC1)c1ccccc1 (stereo unspecified)	i	·	-2.48	i
N#CC1=C(SCc2ccccc2)NC(=O)CC1c1ccco1 (stereo unspecified)	i	·	-9.08*	i
COc1cc(C(=O)OCC(=O)N2CCN(C(C)=O)CC2)ccc1OCC(C)C	i	22.6	0.91	i
SMILES	CHT inh	TAG inh	Kir21 block	CHT PAM
O=S(=O)(NCCc1cccs1)c1ccc(Br)cc1	i	·	-5.31*	i
O=C(COc1ccc(S(=O)(=O)NCc2ccccc2)cc1)NCc1cccnc1	·	·	-2.07	·
CCN(C(=O)C1=COCCO1)c1nc2c(C)cccc2s1	i	-18.0	-1.22	i
Cc1ccc(CSCCNS(=O)(=O)c2ccc(C)cc2)cc1	i	·	-5.48*	i
COc1cc([N+](=O)[O-])ccc1NC(=S)NNC(=O)c1ccc2c(c1)OCO2	-5.68*	17.6	1.06	i
O=c1[nH]ccc2c(O)cccc12	i	6.1	0.69	i
CCOc1cc(/C=C2\COc3ccccc3C2=O)cc(Br)c1OCC(=O)N(C)C	i	·	-4.98*	i
Cn1nnnc1SCCNCc1ccccc1OCc1ccc(Cl)cc1	i	·	-4.29*	i
Cc1cc(=O)[nH]c(SCC(=O)Nc2nc3ccccc3s2)n1	i	-8.1	1.55	i
CCCCNC(=S)Nc1ccc2nc(N3CCN(CC)CC3)cc(C)c2c1	i	·	-0.2	i
CCN(CC)CCOC(=O)c1ccc(N/C=C(/C#N)c2nc(-c3ccc(OC)c(OC)c3)cs2)cc1	i	61.1*	0.71	i
